Laboratory results from PubChem BioAssay AID1159580 (chemical genetic matrix, 2015).
Out of some 5,500 compounds screened, about 2,000 (36%) were called active. Another 18% or so got no clear call; they are omitted. Rule as the data show it: active = normalized growth mostly below about 0.91 (no sharp cut-off); inconclusive = no clear call, values can overlap the other calls; inactive = mostly above about 0.92. This is one part of the list.

Assay: chemical genetic growth profiling, strain panel (AID 1159580);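 also: tested at 20 µM; growth read once vehicle control cultures reached saturation at 30 °C; 1 = growth at the plate median or of vehicle wells; lower values mean less growth of the strain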
Conditions: growth OD
[1] = S. cerevisiae deletion strains, locus YAL013W, strain DEP1, stronger effect = lower value
[2] = S. cerevisiae deletion strains, locus YBR229C, strain ROT2, stronger effect = lower value
[3] = S. cerevisiae deletion strains, locus YDL101C, strain DUN1, stronger effect = lower value
[4] = S. cerevisiae deletion strains, locus YDL134C, strain PPH21, stronger effect = lower value
[5] = S. cerevisiae deletion strains, locus YDR150W, strain NUM1, stronger effect = lower value
[6] = S. cerevisiae deletion strains, locus YEL061C, strain CIN8, stronger effect = lower value
[7] = S. cerevisiae deletion strains, locus YGR078C, strain PAC10, stronger effect = lower value
[8] = S. cerevisiae deletion strains, locus YHR030C, strain SLT2, stronger effect = lower value
[9] = S. cerevisiae deletion strains, locus YJR043C, strain POL32, stronger effect = lower value
[10] = S. cerevisiae deletion strains, locus YJR075W, strain HOC1, stronger effect = lower value
[11] = S. cerevisiae deletion strains, locus YKL190W, strain CNB1, stronger effect = lower value
[12] = S. cerevisiae deletion strains, locus YLR039C, strain RIC1, stronger effect = lower value
[13] = S. cerevisiae deletion strains, locus YLR262C, strain YPT6, stronger effect = lower value
[14] = S. cerevisiae deletion strains, locus YMR263W, strain SAP30, stronger effect = lower value
[15] = S. cerevisiae deletion strains, locus YMR307W, strain GAS1, stronger effect = lower value
[16] = S. cerevisiae deletion strains, locus YNL153C, strain GIM3, stronger effect = lower value
[17] = S. cerevisiae deletion strains, locus YNL322C, strain KRE1, stronger effect = lower value
[18] = S. cerevisiae deletion strains, locus YPL055C, strain LGE1, stronger effect = lower value
[19] = S. cerevisiae deletion strains, locus YPL241C, strain CIN2, stronger effect = lower value

Measured: normalized growth

CNC(=O)Oc1cccc2c1OC(C)(C)C2
inactive: [1] 1.01 | S. cerevisiae deletion strains, locus YBR021W, strain FUR4, stronger effect = lower value 0.994 | [2] 1 | S. cerevisiae deletion strains, locus YCL029C, strain bik1, stronger effect = lower value 1 | S. cerevisiae deletion strains, locus YDL035C, strain GPR1, stronger effect = lower value 1.01 | S. cerevisiae deletion strains, locus YDL074C, strain BRE1, stronger effect = lower value 1.03 | [3] 1.02 | [4] 0.997 | S. cerevisiae deletion strains, locus YDL185W, strain tfp1, stronger effect = lower value 0.978 | S. cerevisiae deletion strains, locus YDL192W, strain arf1, stronger effect = lower value 1 | S. cerevisiae deletion strains, locus YDR101C, strain arx1, stronger effect = lower value 0.992 | [5] 1.01 | S. cerevisiae deletion strains, locus YDR162C, strain NBP2, stronger effect = lower value 1.01 | S. cerevisiae deletion strains, locus YDR318W, strain mcm21, stronger effect = lower value 0.995 | S. cerevisiae deletion strains, locus YDR388W, stronger effect = lower value 0.996 | S. cerevisiae deletion strains, locus YDR502C, strain sam2, stronger effect = lower value 1 | [6] 1 | S. cerevisiae deletion strains, locus YER110C, stronger effect = lower value 0.993 | S. cerevisiae deletion strains, locus YER155C, strain BEM2, stronger effect = lower value 1.02 | S. cerevisiae deletion strains, locus YER167W, strain BCK2, stronger effect = lower value 1.02 | S. cerevisiae deletion strains, locus YGL078C, strain dbp3, stronger effect = lower value 0.979 | S. cerevisiae deletion strains, locus YGL086W, strain mad1, stronger effect = lower value 0.995 | S. cerevisiae deletion strains, locus YGL248W, strain PDE1, stronger effect = lower value 1.01 | [7] 1.01 | S. cerevisiae deletion strains, locus YGR135W, strain pre9, stronger effect = lower value 1 | S. cerevisiae deletion strains, locus YGR229C, strain SMI1, stronger effect = lower value 1.02 | S. cerevisiae deletion strains, locus YGR252W, strain gcn5, stronger effect = lower value 0.99 | [8] 1.01 | S. cerevisiae deletion strains, locus YHR079C, strain IRE1 (second series), stronger effect = lower value 0.996 | S. cerevisiae deletion strains, locus YHR094C, strain hxt1, stronger effect = lower value 0.994 | S. cerevisiae deletion strains, locus YHR129C, strain ARP1, stronger effect = lower value 1.01 | S. cerevisiae deletion strains, locus YHR200W, strain rpn10, stronger effect = lower value 1 | S. cerevisiae deletion strains, locus YIL066C, strain RNR3, stronger effect = lower value 1.01 | S. cerevisiae deletion strains, locus YIL073C, strain SPO22, stronger effect = lower value 1.04 | S. cerevisiae deletion strains, locus YIL125W, strain kgd1, stronger effect = lower value 0.987 | S. cerevisiae deletion strains, locus YIR030C, strain dcg1, stronger effect = lower value 0.996 | S. cerevisiae deletion strains, locus YJL095W, strain BCK1, stronger effect = lower value 1 | S. cerevisiae deletion strains, locus YJL134W, strain LCB3, stronger effect = lower value 1 | S. cerevisiae deletion strains, locus YJL168C, strain set2, stronger effect = lower value 0.997 | S. cerevisiae deletion strains, locus YJL187C, strain SWE1 (second series), stronger effect = lower value 1.01 | [9] 1.01 | [10] 1.01 | S. cerevisiae deletion strains, locus YKL009W, strain mrt4, stronger effect = lower value 1.01 | S. cerevisiae deletion strains, locus YKL068W, stronger effect = lower value 0.987 | S. cerevisiae deletion strains, locus YKL085W, strain MDH1 (second series), stronger effect = lower value 0.978 | S. cerevisiae deletion strains, locus YKL085W, strain MDH1, stronger effect = lower value 0.978 | [11] 1.02 | S. cerevisiae deletion strains, locus YKR001C, strain vps1, stronger effect = lower value 0.999 | [12] 1.04 | S. cerevisiae deletion strains, locus YLR058C, strain SHM2, stronger effect = lower value 1.01 | S. cerevisiae deletion strains, locus YLR102C, strain apc9, stronger effect = lower value 1 | [13] 1.06 | S. cerevisiae deletion strains, locus YLR268W, strain sec22, stronger effect = lower value 1.01 | S. cerevisiae deletion strains, locus YLR330W, strain CHS5, stronger effect = lower value 1 | S. cerevisiae deletion strains, locus YLR342W, strain FKS1 (second series), stronger effect = lower value 1.02 | S. cerevisiae deletion strains, locus YLR371W, strain rom2, stronger effect = lower value 0.993 | S. cerevisiae deletion strains, locus YLR418C, strain cdc73, stronger effect = lower value 0.973 | S. cerevisiae deletion strains, locus YML016C, strain PPZ1, stronger effect = lower value 1 | S. cerevisiae deletion strains, locus YML032C, strain rad52, stronger effect = lower value 1 | S. cerevisiae deletion strains, locus YML124C, strain tub3, stronger effect = lower value 0.999 | S. cerevisiae deletion strains, locus YMR078C, strain ctf18, stronger effect = lower value 0.988 | S. cerevisiae deletion strains, locus YMR223W, strain ubp8, stronger effect = lower value 0.992 | [14] 0.992 | [15] 1.02 | S. cerevisiae deletion strains, locus YNL067W, strain RPL9B, stronger effect = lower value 1.02 | S. cerevisiae deletion strains, locus YNL128W, strain TEP1, stronger effect = lower value 1.02 | [16] 1.01 | S. cerevisiae deletion strains, locus YNL233W, strain BNI4, stronger effect = lower value 1.02 | S. cerevisiae deletion strains, locus YNL250W, strain rad50, stronger effect = lower value 0.967 | S. cerevisiae deletion strains, locus YNL271C, strain bni1, stronger effect = lower value 0.977 | S. cerevisiae deletion strains, locus YNL298W, strain CLA4, stronger effect = lower value 0.986 | S. cerevisiae deletion strains, locus YNL307C, strain MCK1, stronger effect = lower value 0.995 | [17] 1.01 | S. cerevisiae deletion strains, locus YNR052C, strain pop2, stronger effect = lower value 1 | S. cerevisiae deletion strains, locus YOL006C, strain TOP1, stronger effect = lower value 1.01 | S. cerevisiae deletion strains, locus YOL012C, strain htz1 0.992 | S. cerevisiae deletion strains, locus YOL147C, strain pex11, stronger effect = lower value 0.996 | S. cerevisiae deletion strains, locus YOR061W, strain CKA2, stronger effect = lower value 1 | S. cerevisiae deletion strains, locus YOR069W, strain VPS5, stronger effect = lower value 1.01 | S. cerevisiae deletion strains, locus YOR136W, strain idh2, stronger effect = lower value 0.993 | S. cerevisiae deletion strains, locus YOR144C, strain elg1, stronger effect = lower value 1 | S. cerevisiae deletion strains, locus YOR184W, strain ser1, stronger effect = lower value 1.01 | S. cerevisiae deletion strains, locus YOR316C, strain cot1, stronger effect = lower value 0.996 | [18] 1.03 | [19] 1 | S. cerevisiae deletion strains, locus YPR119W, strain clb2, stronger effect = lower value 0.993 | S. cerevisiae deletion strains, locus YPR141C, strain kar3, stronger effect = lower value 0.973 | S. cerevisiae deletion strains, locus YPR163C, strain tif3, stronger effect = lower value 0.987 | S. cerevisiae deletion strains, locus YPR167C, strain met16, stronger effect = lower value 0.999 | S. cerevisiae deletion strains, strain wtn01, stronger effect = lower value 0.994 | S. cerevisiae strains, strain wild type, stronger effect = lower value 1.01

N#Cc1cc(I)c(C#N)c(I)c1
inactive: [4] 0.978 | [6] 0.981 | [8] 0.988 | [11] 0.973 | [12] 0.905 | S. cerevisiae deletion strains, locus YLR085C, strain ARP6, stronger effect = lower value 0.949 | [13] 0.94 | S. cerevisiae deletion strains, locus YML094W, strain GIM5, stronger effect = lower value 0.98 | [15] 0.961 | S. cerevisiae deletion strains, locus YNL298W, strain CLA4 (second series), stronger effect = lower value 0.937 | S. cerevisiae deletion strains, locus YNR030W, strain Alg12, stronger effect = lower value 0.949 | [19] 0.979 | S. cerevisiae deletion strains, locus YPR135W, strain CTF4, stronger effect = lower value 1.01
active: [1] 0.765 | [2] 0.771 | [3] 0.72 | [5] 0.782 | [7] 0.693 | S. cerevisiae deletion strains, locus YHR087W, strain rtc3, stronger effect = lower value 0.737 | [9] 0.777 | [10] 0.693 | S. cerevisiae deletion strains, locus YLR058C, strain SHM2 (second series), stronger effect = lower value 0.733 | S. cerevisiae deletion strains, locus YMR219W, strain ESC1, stronger effect = lower value 0.786 | [14] 0.775 | [16] 0.746 | [17] 0.75 | [18] 0.643
